{"source": "PubChem BioAssay AID449762", "about": "(Southern Research Specialized Biocontainment Screening …, 2010)", "note": "Several values for one entry are separate records, joined by “and”; a condition that tells them apart may be missing. Equal entries are not always repeated. About 1,900 (0.58%) of roughly 330,000 compounds were called active. Inconclusive results (about 4%) are left out. Rule as the data show it: inconclusive = inhibition above about 70% without an active follow-up result; inactive = below that. Only a sample is shown. Entries with a potency or affinity are not part of this list.", "data": [{"test": "M. tuberculosis growth inhibition, HTS (AID 449762);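 also: bacterial growth assessed after seven days of incubation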", "conditions": "M. tuberculosis H37Rv growth inhibition, 7H9 media; at 25 µM; hits give high values", "values": [{"smiles": "O=C(CCc1c[nH]c2ccccc12)OCC(=O)N1CCN(S(=O)(=O)c2ccccc2)CC1", "inhibition": "43.2% (inactive)"}, {"smiles": "Cc1ccc(S(=O)(=O)N2CCN(C(=O)CCc3c[nH]c4ccccc34)CC2)cc1", "inhibition": "-4.25% (inactive)"}, {"smiles": "COc1cc(CNC(C)c2ccccc2)c(Br)cc1OCC(N)=O", "note": "(centres undefined)", "inhibition": "-3.38% (inactive)"}, {"smiles": "Oc1ccc(-c2cn3c(n2)SCC3)cc1", "inhibition": "-2.38% (inactive)"}, {"smiles": "c1ccc(-c2cn3c(n2)SCC3)cc1", "inhibition": "-1.11% (inactive)"}, {"smiles": "COc1ccc(NC(=O)c2cc(-c3ccc(C)cc3)on2)cc1OC", "inhibition": "-6.33% (inactive)"}, {"smiles": "COc1cc2c(cc1OC)C(C1C(=O)CCCC1=O)N(C(=O)CCl)CC2", "note": "(centres undefined)", "inhibition": "2.64% (inactive)"}, {"smiles": "COc1cc2c(cc1OC)C(c1cc(Br)ccc1O)N(C(C)=O)CC2", "note": "(centres undefined)", "inhibition": "-0.81% (inactive)"}, {"smiles": "Cc1ccc(S(=O)(=O)N2[C@@H](c3ccc(Br)cc3)C(C(=O)O)=CC[C@H]2c2ccc3c(c2)OCO3)cc1", "inhibition": "3.53% (inactive)"}, {"smiles": "CCOC(=O)c1cnc(SC2CC(=O)N(c3ccc(C)cc3)C2=O)nc1N", "note": "(centres undefined)", "inhibition": "-12.6% (inactive)"}, {"smiles": "CCOC(=O)c1cnc(SC2CC(=O)N(c3ccccc3)C2=O)nc1N", "note": "(centres undefined)", "inhibition": "-5.11% (inactive)"}, {"smiles": "CC(C)(C)OC(=O)C[C@H]1C/C=C\\C[C@H](CC(=O)NCCO)C(=O)N2CCC[C@@H]2COC1=O", "inhibition": "2.79% (inactive)"}, {"smiles": "CSc1ccc(CN2CCC(CO)(Cc3ccc(Cl)cc3)CC2)cc1", "inhibition": "2.5% (inactive)"}, {"smiles": "CNC(=O)NC(=O)COC(=O)CCc1nc(=O)c2ccccc2n1C", "inhibition": "2.07% (inactive)"}, {"smiles": "Cn1nnnc1Sc1ncnc2scc(-c3cccc4ccccc34)c12", "inhibition": "61.1% (inactive)"}, {"smiles": "Cn1nnnc1Sc1ncnc2scc(-c3ccccc3)c12", "inhibition": "15.1% (inactive)"}, {"smiles": "COc1cc(C(=O)Nc2cccc(-n3cnnn3)c2)cc(OC)c1OC", "inhibition": "-9.02% (inactive)"}, {"smiles": "Cc1ccc(-c2nn(-c3ccccc3)cc2C=C2C(=O)CC(C)(C)CC2=O)cc1", "inhibition": "28.4% (inactive)"}, {"smiles": "CC1(C)CC(=O)C(=Cc2cn(-c3ccccc3)nc2-c2ccccc2)C(=O)C1", "inhibition": "14.4% (inactive)"}, {"smiles": "CC1C=CCC2C(=O)N(c3cccc(C(=O)NCc4ccccc4)c3)C(=O)C12", "note": "(centres undefined)", "inhibition": "0.47% (inactive)"}, {"smiles": "COc1ccc(-c2cn3cc(Cl)ccc3n2)cc1OC", "inhibition": "35.8% (inactive)"}, {"smiles": "COc1ccc(-c2cn3cc(C)ccc3n2)cc1OC", "inhibition": "-0.94% (inactive)"}, {"smiles": "Cc1ccc(CN(C)C(=O)C2CCC(=O)N(C3CCCCCC3)C2)cc1", "note": "(centres undefined)", "inhibition": "0.77% (inactive)"}, {"smiles": "OCCC1CN(Cc2cccn2-c2cccnc2)CCN1C1CCCCC1", "note": "(centres undefined)", "inhibition": "-3.37% (inactive)"}, {"smiles": "CO/N=C/NC(=O)NOCc1c(Cl)cccc1Cl", "inhibition": "-5.31% (inactive)"}, {"smiles": "NC(=O)NOCc1c(Cl)cccc1Cl", "inhibition": "-2.55% (inactive)"}, {"smiles": "CN(C(=O)c1ccc2nc(N)sc2c1)c1ccccc1", "inhibition": "-7.17% (inactive)"}, {"smiles": "COc1ccc(NC(=O)/C(=C\\c2cccs2)NC(=O)c2ccco2)cc1", "inhibition": "6.87% (inactive)"}, {"smiles": "CCOC(=O)N1CCN(C(=O)CCCN2C(=O)CSc3nc(C)cc(C)c32)CC1", "inhibition": "0.43% (inactive)"}, {"smiles": "COc1ccc(NC(=O)CCl)cn1", "inhibition": "55.6% (inactive)"}, {"smiles": "COc1ccc(CS(=O)(=O)/C(Cl)=C(/Cl)C(=O)Nc2ccc(OC)nc2)cc1", "inhibition": "35% (inactive)"}, {"smiles": "COc1ccc(S(=O)(=O)N2CCOCC2)cc1NC(=O)CCCOc1ccc(Cl)cc1C", "inhibition": "-8.9% (inactive)"}, {"smiles": "COc1ccccc1-n1c(-c2ccccc2)c[n+]2c1CCc1ccccc1-2", "inhibition": "10.8% (inactive) and 4.8% (inactive)"}, {"smiles": "COc1ccc(-n2c(-c3ccc(Cl)cc3)c[n+]3c2CCCCC3)cc1", "inhibition": "-4.69% (inactive)"}, {"smiles": "O=c1cccc2n1C[C@@H]1C[C@@H]2CN(CC(O)c2ccc([N+](=O)[O-])cc2)C1", "note": "(some centres undefined)", "inhibition": "9.8% (inactive)"}, {"smiles": "COc1ccccc1C(=O)COC(=O)c1cc([N+](=O)[O-])ccc1N1CCOCC1", "inhibition": "32.4% (inactive)"}, {"smiles": "Cc1ccccc1Nc1c(-c2ccccn2)nc2c(C)cccn12", "inhibition": "1.32% (inactive)"}, {"smiles": "Cc1cccn2c(Nc3ccccc3)c(-c3ccccn3)nc12", "inhibition": "67.1% (inactive)"}, {"smiles": "CCN(CC)C(=O)CSc1nnc(-c2ccc(S(=O)(=O)NCc3ccccc3Cl)cc2)o1", "inhibition": "5.34% (inactive)"}, {"smiles": "CCN(CC)C(=O)CSc1nnc(-c2c[nH]c3ccccc23)o1", "inhibition": "1.41% (inactive)"}, {"smiles": "CSc1nnc(-c2ccc(Cl)cc2Cl)o1", "inhibition": "26.3% (inactive)"}, {"smiles": "COc1ccccc1-c1nnc(SCC(=O)Nc2ccc(Cl)cc2Cl)o1", "inhibition": "-3.38% (inactive)"}, {"smiles": "Cc1ccc(C(=O)CSc2nnc(-c3c[nH]c4ccccc34)o2)cc1", "inhibition": "0.92% (inactive)"}, {"smiles": "CCSc1nnc(-c2ccc(S(=O)(=O)NCc3cccs3)cc2)o1", "inhibition": "-2.17% (inactive)"}, {"smiles": "C/C(=N\\O)c1noc(C)c1C(=O)Nc1nccs1", "inhibition": "-2.68% (inactive)"}, {"smiles": "O=S(=O)(c1cccc(-c2cn3ccccc3n2)c1)N1CCCCC1", "inhibition": "0.63% (inactive)"}, {"smiles": "CCOC(=O)[C@H]1NN=C(C(=O)OC)[C@@H]1c1ccccc1", "inhibition": "-5.97% (inactive)"}, {"smiles": "COCCOC(=O)N/C=C\\c1nc2ccccc2c(=O)[nH]1", "inhibition": "-1.7% (inactive)"}, {"smiles": "COc1ccc(C2C(C(=O)N3CCN(C)CC3)c3cc(OC)c(OC)cc3C(=O)N2C)cc1", "note": "(centres undefined)", "inhibition": "11% (inactive)"}, {"smiles": "CC(=O)c1ccc(NC(=O)C(C)O/N=C(\\N)c2ccccc2)cc1", "note": "(centres undefined)", "inhibition": "1.95% (inactive)"}, {"smiles": "CCCc1ccc(-c2cc(C(=O)NC3=NCCS3)c3ccccc3n2)cc1", "inhibition": "-0.06% (inactive)"}, {"smiles": "CC1CCCC(NC(=O)COC(=O)c2ccc(S(=O)(=O)N3CCOCC3)cc2)C1C", "note": "(centres undefined)", "inhibition": "-1.74% (inactive)"}, {"smiles": "Cc1ccc(C(=O)NNC(=O)c2csc(N3CCOCC3)n2)o1", "inhibition": "0.22% (inactive)"}, {"smiles": "Cc1nn(-c2ccccn2)c2c1-c1nc(N)ncc1CC2", "inhibition": "0.53% (inactive)"}, {"smiles": "Cc1nn(-c2ccc(F)cc2F)c2c1-c1nc(N3CCCC3)ncc1CC2", "inhibition": "69.4% (inactive)"}, {"smiles": "CCO/C=N/Nc1nc(C(F)(F)F)nc2c1cnn2Cc1ccccc1", "inhibition": "60.4% (inactive)"}, {"smiles": "COc1ccc(OC)c(NC(=O)c2ccc(OCC(=O)N3CCOCC3)c(OC)c2)c1", "inhibition": "1.16% (inactive)"}, {"smiles": "CN(Cc1ccccc1)c1nc(CN2CCOCC2)nc2scc(-c3ccccc3)c12", "inhibition": "5.04% (inactive)"}, {"smiles": "CCNc1nc(CN2CCCCC2)nc2scc(-c3ccccc3)c12", "inhibition": "40.7% (inactive)"}, {"smiles": "O=C(Nc1ccccc1[N+](=O)[O-])C1=C(O)CCn2c1nc1ccccc12", "inhibition": "-3.87% (inactive)"}, {"smiles": "Cc1ccc(NC(=O)NCc2nc3ccccc3n2C)cc1", "inhibition": "-2.85% (inactive)"}, {"smiles": "COC(=O)CN1C(=O)N(c2ccccc2)C(N(O)C(=O)Nc2ccccc2)C1(C)C", "note": "(centres undefined)", "inhibition": "2.21% (inactive)"}, {"smiles": "COc1ccc(Nc2nc(N3CCN(C)CC3)nc3ccccc23)c(OC)c1", "inhibition": "-4.21% (inactive)"}, {"smiles": "COc1ccc(Nc2nc(N3CCN(S(C)(=O)=O)CC3)nc3ccccc23)c(OC)c1", "inhibition": "2.78% (inactive)"}, {"smiles": "C=CCNC(=O)CN1C2CCCC1CC(NC(=O)c1ccccc1C)C2", "note": "(centres undefined)", "inhibition": "-6.37% (inactive)"}, {"smiles": "O=C(COC(=O)c1ccccc1N1C(=O)C2C3CCC(C3)C2C1=O)c1ccccc1", "note": "(centres undefined)", "inhibition": "-3.76% (inactive)"}, {"smiles": "COc1cc([N+](=O)[O-])ccc1NC(=O)CN1CCc2cc(OC)c(OC)cc2C1", "inhibition": "6.98% (inactive)"}, {"smiles": "CCOC(=O)C(NCCCCl)c1ccccc1", "note": "(centres undefined)", "inhibition": "0.32% (inactive)"}, {"smiles": "COc1ccccc1OCCCCN1CCCCC1", "inhibition": "2.93% (inactive)"}, {"smiles": "COc1ccccc1OCCOCCN1CCCC1", "inhibition": "-4.15% (inactive)"}, {"smiles": "CCCc1cc(NC(=O)COC(=O)c2nccnc2N)n(-c2ccccc2)n1", "inhibition": "50.9% (inactive)"}, {"smiles": "CCCc1cc(NC(=O)COC(=O)c2ccc(O)cc2O)n(-c2ccccc2)n1", "inhibition": "-2.82% (inactive)"}, {"smiles": "C=CCNC(=S)NNC(=O)CCC(O)COCCC(C)C", "note": "(centres undefined)", "inhibition": "1.2% (inactive)"}, {"smiles": "CCOC(=O)N1CCC(NC(=O)c2cc(COc3ccccc3SC)on2)CC1", "inhibition": "1.54% (inactive)"}, {"smiles": "CC1=NN(c2cccc(C(=O)O)c2)C(=O)/C1=C\\C=C\\c1ccco1", "inhibition": "-4.32% (inactive)"}, {"smiles": "COc1cc(/C=C2/C(=O)N(c3ccc(C)c(C)c3)N=C2C)cc([N+](=O)[O-])c1O", "inhibition": "-4.94% (inactive)"}, {"smiles": "Cc1nn(C)c(C)c1CNC(=O)Nc1cccc(Cl)c1C", "inhibition": "-2.03% (inactive)"}, {"smiles": "Cc1ccc([N+](=O)[O-])c(NC2OC(CO)C(O)C2O)c1", "note": "(centres undefined)", "inhibition": "-2.66% (inactive)"}, {"smiles": "COc1ccc(C2CC(c3ccc(Br)cc3)=NN2C(=O)c2cccnc2)cc1", "note": "(centres undefined)", "inhibition": "47.5% (inactive)"}, {"smiles": "N#CCc1nc2ccc(S(=O)(=O)N3CCOCC3)cc2s1", "inhibition": "-0.38% (inactive)"}, {"smiles": "Cc1ccccc1CN1CCCN(Cc2ccc(Cl)cc2)S1(=O)=O", "inhibition": "2.25% (inactive)"}, {"smiles": "CCOC(=O)c1c(NC(=O)CCCC(=O)O)sc2c1CCC2", "inhibition": "1.76% (inactive)"}, {"smiles": "CCOC(=O)c1c(NC(C)=O)sc2c1CCC(C=O)=C2Sc1ccccc1", "inhibition": "6.72% (inactive)"}, {"smiles": "COc1cccc(Cn2c(=O)ccc3ccccc32)c1", "inhibition": "7.74% (inactive)"}, {"smiles": "Cc1ccc(C(=O)Nc2ccc(Oc3cccc(C(F)(F)F)c3)nc2)cc1", "inhibition": "3.4% (inactive)"}, {"smiles": "O=C(Nc1ccc(Oc2cccc(C(F)(F)F)c2)nc1)c1ccccc1", "inhibition": "14% (inactive)"}, {"smiles": "O=C1CN=CN=CN1c1ccc(Cl)cc1Cl", "inhibition": "10.8% (inactive)"}, {"smiles": "CCOC(=O)N1CCN(C(=O)C2CCC(=O)N(CCCc3ccccc3)C2)CC1", "note": "(centres undefined)", "inhibition": "-4.71% (inactive)"}, {"smiles": "Cc1cc(C)n(-c2nc3ccccc3c(=O)n2OCC(N)=O)n1", "inhibition": "13.1% (inactive)"}, {"smiles": "Cc1cc(CC(C)C)n(-c2nc3ccccc3c(=O)n2OCc2ccccc2)n1", "inhibition": "58.9% (inactive)"}, {"smiles": "Cc1ccc(S(=O)(=O)NCC(=O)N(CC(=O)NCC2CCCO2)c2ccc(Cl)cc2)cc1", "note": "(centres undefined)", "inhibition": "-3.29% (inactive)"}, {"smiles": "COc1ccc(C(=O)NNC(=O)CSc2nc3c(c(=O)n(C)c(=O)n3C)n2C)cc1", "inhibition": "1.02% (inactive)"}, {"smiles": "O=C(Nc1ccc(C(F)(F)F)cc1)c1ccccc1", "inhibition": "0.07% (inactive)"}, {"smiles": "COc1cc(NC(=O)C[n+]2ccc(C(=O)c3ccccc3)cc2)cc(OC)c1", "inhibition": "-7.81% (inactive)"}]}]}
